Screening results deposited in PubChem by National Center for Advancing Translational Sciences (NCATS).
FLuc modulator: qHTS profiling assay for firefly luciferase inhibitor/activator using purifed enzyme and Km concentrations of substrates (counterscreen for miR-21 project); Luciferin 4-monooxygenase (Photinus pyralis), P08659; purified FLuc, Km substrates, luminescence inhibition; Potency, µM (series often up to 57.5 µM), for the others: at the highest dose activity change, negative = inhibition, most hits filed as inhibitors; 360,000 tested, 6.9% active;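 further: plate controls were vehicle for no effect and reference inhibitor for full effect; nearly all actives have a fitted effect of over 55% in size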
Target sequence (P08659 whole entry, looked up): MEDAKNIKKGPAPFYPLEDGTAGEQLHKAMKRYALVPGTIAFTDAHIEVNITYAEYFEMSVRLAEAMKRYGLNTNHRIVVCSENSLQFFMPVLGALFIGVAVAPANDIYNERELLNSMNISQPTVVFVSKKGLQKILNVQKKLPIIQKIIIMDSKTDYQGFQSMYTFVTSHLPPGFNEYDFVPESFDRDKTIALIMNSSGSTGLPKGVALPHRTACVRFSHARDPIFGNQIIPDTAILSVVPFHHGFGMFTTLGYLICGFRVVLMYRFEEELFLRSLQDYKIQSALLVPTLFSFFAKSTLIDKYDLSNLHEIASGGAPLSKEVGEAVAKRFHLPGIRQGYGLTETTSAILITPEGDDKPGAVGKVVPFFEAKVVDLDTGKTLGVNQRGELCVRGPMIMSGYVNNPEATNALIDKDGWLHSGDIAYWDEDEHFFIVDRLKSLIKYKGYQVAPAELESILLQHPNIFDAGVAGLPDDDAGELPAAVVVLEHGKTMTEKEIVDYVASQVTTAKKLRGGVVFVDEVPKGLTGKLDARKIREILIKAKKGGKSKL
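Purified P. pyralis luciferase, 10 nM final, with Km-level 10 uM D-luciferin and 10 uM ATP in 50 mM Tris acetate pH 7.5, 10 mM Mg acetate, 0.01% Tween-20, 0.05% BSA; 6-point qHTS titration about 60 µM downward; luminescence read.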
Rab9 prom act: qHTS Assay for Rab9 Promoter Activators; AID 485297, 2010; 320,000 tested, 2.8% active; Huh7 Rab9 promoter-luciferase reporter, luminescence, 24 h; Potency, µM (doses to about 9.22 µM), for the others: top-dose activation, negative = inhibition, hits mostly activators; further: % of control where 0% means no effect; nearly all actives have a fitted effect of over 60% in size
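Cells were plated at 1500 per well in reduced-serum medium with 10% FBS and left 2 h. Compound in DMSO was then added for 24 h at 37 °C. Reporter signal was read by luminescence after 10 min with luciferase detection reagent.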
SMN2 splice up: qHTS Assay for Enhancers of SMN2 Splice Variant Expression | HEK293 SMN2-luciferase splicing reporter, luminescence, 30-36 h | Potency, µM (highest dose often 46.1 µM), without a hit: at the top dose activity change, positive = activation, usual class: activators | 210,000 tested, 2.8% active | AID 1458, 2008; further: % of control where 0% means no effect; nearly all actives have a fitted effect of over 55% in size
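HEK293 cells carry an SMN2 minigene-luciferase reporter in which exon 7 inclusion puts luciferase in frame. Cells were seeded at 2000 cells/well, attached for 10-12 hours, then exposed to compounds for 30-36 hours at 37C before ONE-Glo luminescence.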
ELG1 genotoxic: qHTS screen for small molecules that induce genotoxicity in human embryonic kidney (HEK293T) cells expressing luciferase-tagged ELG1; AID 504466, 2011; HEK293T ELG1-luciferase reporter, luminescence, 16 h; 330,000 tested, 1.3% active; Potency, µM (doses to about 46 µM), for the others: at the highest dose activity change, positive = activation, hits mostly activators; further: % of control where 0% means no effect; nearly all actives have a fitted effect of over 60% in size
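HEK293T cells expressing luciferase-tagged ELG1 were exposed to compound or DMSO vehicle for 16 hr at 37 °C and 5% CO2. Luciferase activity was then measured with ONE-Glo after 30 min at room temperature.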
KinaseGlo FLuc: Counterscreen for Luciferase (Kinase-Glo TM) Inhibition; Luciferin 4-monooxygenase (Photuris pensylvanica), Q27757; Kinase-Glo luciferase, ATP luminescence, 8 min; Potency, µM (series often up to 38.3 µM), inactives show top-dose activity change, negative = inhibition, most hits filed as inhibitors; 200,000 tested, 0.28% active; AID 1379, 2008; further: on the % scale 0 is the no-effect control and ±100 the full control effect; nearly all actives have a fitted effect of over 60% in size
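Compound is pinned into ATP-containing buffer (10 uM ATP, imidazole pH 7.2, 7 mM MgCl2). Kinase-Glo luciferase reagent is then added. Light output is recorded following an 8-min room-temperature incubation.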
NPC1 prom act: qHTS Assay for NPC1 Promoter Activators; Huh7 NPC1 promoter luciferase reporter, 24 h; Potency, µM (series often up to 9.22 µM), for inactives: at the highest dose activation, usual class: activators; 320,000 tested, 2.4% active; AID 485313, 2010; further: % of control where 0% means no effect; nearly all actives have a fitted effect of over 60% in size
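Stable NPC1-promoter luciferase Huh7 line; cpd (DMSO) 24 h, 37 °C, 5% CO2; Amplite luciferase reagent 10 min RT; luminescence readout. qHTS format.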
Active calls of the source: *; u = inconclusive; x = no result given. Most compounds without a hit are left out; they make up all but 7.5% or so of the library. The call rests on the fitted dose curve; in most records, active means well fitted curve in the direction sought with a large enough effect; inconclusive means small, poorly fitted or top-dose-only effect, or another doubt; inactive means no such curve, though single readings can be large; an effect the other way counts as inactive or inconclusive. Potency means the concentration at half of the fitted maximal effect.

SMILES | FLuc modulator | Rab9 prom act | SMN2 splice up | ELG1 genotoxic | KinaseGlo FLuc | NPC1 prom act
O=C(O)c1ccc(/C=N/Nc2nc3ccccc3[nH]2)cc1 | u | 9% | x | -1% | x | 13%
COc1ccc(N2CCN(C(=O)C3Cc4ccccc4N3C(C)=O)CC2)cc1 (stereo not drawn) | -5% | x | x | x | x | x
CSCc1c(C(=O)Nc2ccc3c(c2)OCO3)oc2ccccc12 | 19µM* | 19% | x | 11% | x | -26%
CCCCOc1ncnc2c1[nH]c1ccc(C)cc12 | 1.1µM* | u | x | u | x | u
CCOc1ccc(NC(=O)CSc2nc(NS(=O)(=O)c3ccc(C)cc3)cc(=O)[nH]2)cc1 | 21µM* | 1% | x | 0% | x | 0%
COc1cc(/C=C(\C#N)C(=O)NCC2CCCO2)ccc1OC(C)C (stereo not drawn) | u | -1% | -9% | -1% | 2% | 3%
Cc1c(C)n(CCc2ccccc2)c2ncnc(NCCCO)c12 | 11µM* | 1.6µM* | x | u | x | 1.8µM*
COCCCNC(=O)c1ccc(Cn2c(=O)c3ccccc3n(CC(N)=O)c2=O)cc1 | -3% | x | -4% | x | x | x
NNc1nc(-c2ccccc2)cs1 | u | 16% | -48% | u | -3% | 14%
O=C(NC1CCOC1)c1cc(COc2cccc(C(F)(F)F)c2)on1 (stereo not drawn) | 24µM* | u | x | u | x | 0%
O=C(COC(=O)/C=C/c1ccc(OC(F)F)cc1)Nc1cccc(S(=O)(=O)N2CCCC2)c1 | 19µM* | -7% | x | 9% | x | 0%
O=C(N/N=C/c1ccco1)c1cccc(N2CCCC2=O)c1 | 19µM* | 22% | u | 18% | -12% | 12%
Cc1ccc(-n2c3nc(=O)[nH]c(=O)c-3cc3c(C)nn(-c4ccccc4)c32)cc1Cl | 1% | x | -2% | x | x | x
Cc1c(NC(=O)c2cccs2)cccc1-c1nc2ccccc2s1 | 4.3µM* | 18% | -7% | -3% | 1% | 8%
COC(=O)N/N=C1\CCCc2ccccc21 | 1% | 1% | 18% | 0% | -1% | 1%
O=C(CSc1ncc(-c2ccccc2)[nH]1)Nc1ccccc1F | 27µM* | 25% | 10% | u | 0% | 18%
COc1cc(OC)cc(C(=O)OCC(=O)c2cc(C)n(CC3CCCO3)c2C)c1 (stereo not drawn) | 6.7µM* | 18% | x | 8% | x | 14%
Fc1cccc(Cl)c1CSc1nnc(-c2ccncc2)o1 | 15µM* | 4.5µM* | x | u | x | u
O=C(CN1C(=O)NC2(CCCc3ccccc32)C1=O)NCc1ccc(Cl)cc1Cl (stereo not drawn) | 0% | 0% | x | 0% | x | 1%
CC1CCN(CCCNC(=O)C2CCN(S(=O)(=O)N3CCC4(CC3)OCCO4)CC2)CC1 | 1% | u | x | 1% | x | 2%
Cc1cc2nc(-c3cccnc3SCC(=O)NCc3ccco3)[nH]c2cc1C | 0.95µM* | 3.2µM* | 13µM* | u | 11µM* | 4µM*
Clc1nc(-c2ccccn2)nc2scc(-c3ccccc3)c12 | 0.38µM* | 4.5µM* | 5.6µM* | u | -15% | u
Cc1cccc(CNc2ncncc2-c2ccccc2C(F)(F)F)c1 | x | x | -7% | x | -4% | x
CCC1=C(OC(=O)N(CC)CC)N2C(=O)OC(=NCCOC)[C@]2(C)[C@H]2C1=CC[C@H]1C(=O)N(CC(=O)OC)C(=O)[C@H]12 | x | x | -2% | x | -5% | x
COC(=O)c1c(NC(=O)c2ccc(C)o2)sc2c1CCCCC2 | 12µM* | 3.5µM* | 14µM* | 10µM* | -2% | 3.5µM*
CCCOC1(C(F)(F)F)NC(=O)N(c2ccc(Cl)cc2)C1=O (stereo not drawn) | -9% | x | -16% | x | x | x
